# From PubChem BioAssay (EPA / NIEHS)
# Records with an inconclusive call do not appear. The source made the active and inactive calls. How the source made its calls, unless noted: active means hit-call score of the fitted dose curve at least 0.9, where 1 is the maximum; inconclusive means response in the unintended direction; inactive means score below 0.9.
# Experiments:
# [1] = biological target: Bile acid receptor (Homo sapiens) (UniProt Q96RI1); assay: ATG_FXR_TRANS: Attagene TRANS-FACTORIAL HepG2 Assay for Farnesoid X Receptor (FXR) (AID 2282979); settings: HepG2 Attagene TRANS FXR-GAL4 reporter transcription;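 further: hits raise reporter mRNA above DMSO so AC50 marks FXR activation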
# Sequence of Bile acid receptor (Homo sapiens) (Q96RI1 whole entry, looked up, the tested form may be a part): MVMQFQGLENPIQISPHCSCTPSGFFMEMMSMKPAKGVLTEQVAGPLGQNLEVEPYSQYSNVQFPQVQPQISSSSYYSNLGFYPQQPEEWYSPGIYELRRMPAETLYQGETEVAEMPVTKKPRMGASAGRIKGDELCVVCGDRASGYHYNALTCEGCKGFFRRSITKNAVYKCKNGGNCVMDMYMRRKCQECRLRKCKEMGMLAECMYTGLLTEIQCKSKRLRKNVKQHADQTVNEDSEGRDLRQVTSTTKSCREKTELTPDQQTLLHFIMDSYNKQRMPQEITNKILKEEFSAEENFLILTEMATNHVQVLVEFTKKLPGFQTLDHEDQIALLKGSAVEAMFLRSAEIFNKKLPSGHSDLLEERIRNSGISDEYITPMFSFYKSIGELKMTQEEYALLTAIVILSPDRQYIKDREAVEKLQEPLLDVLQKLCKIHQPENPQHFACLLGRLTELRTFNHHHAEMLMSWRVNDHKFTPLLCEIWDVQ
# Method in brief: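 Read-out: fluorescent reporter transcripts quantified by capillary electrophoresis after RT-PCR of total RNA. Source cells were HepG2 transiently carrying chimeric NR-GAL4 plus GAL4-UAS reporter units, dosed 24 h. Activity fitted upward relative to DMSO baseline.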
# [2] = biological target: Oxysterols receptor LXR-beta (Homo sapiens) (UniProt P55055); assay: ATG_LXRb_TRANS: Attagene TRANS-FACTORIAL HepG2 Assay for human Liver X Receptor beta (LXRb) (AID 2282981); settings: HepG2 Attagene TRANS GAL4-LXRb reporter, mRNA
# Sequence of Oxysterols receptor LXR-beta (Homo sapiens) (P55055 whole entry, looked up, the tested form may be a part): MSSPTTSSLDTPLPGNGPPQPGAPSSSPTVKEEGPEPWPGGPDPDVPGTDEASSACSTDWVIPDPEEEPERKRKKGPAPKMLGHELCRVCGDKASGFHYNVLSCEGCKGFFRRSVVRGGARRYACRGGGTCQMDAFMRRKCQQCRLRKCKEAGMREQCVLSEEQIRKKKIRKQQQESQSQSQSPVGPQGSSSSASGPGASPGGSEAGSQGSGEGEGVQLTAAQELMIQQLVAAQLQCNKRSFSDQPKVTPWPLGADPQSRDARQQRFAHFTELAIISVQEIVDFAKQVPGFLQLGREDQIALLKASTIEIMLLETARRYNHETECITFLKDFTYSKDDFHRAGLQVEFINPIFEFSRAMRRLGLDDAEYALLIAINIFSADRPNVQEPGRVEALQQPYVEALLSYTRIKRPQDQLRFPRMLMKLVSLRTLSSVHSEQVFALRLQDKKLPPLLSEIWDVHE
# Method in brief: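 Gain-of-signal mRNA reporter endpoint, DMSO as negative control. Transiently transfected HepG2 cells carrying the NR-Gal4 chimera and GAL4-UAS reporter units were treated 24 h; transcripts quantified by RT-PCR and capillary electrophoresis fluorescence.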
# [3] = biological target: Hepatocyte nuclear factor 4-alpha (Homo sapiens) (UniProt P41235); assay: ATG_HNF4a_TRANS: Attagene TRANS-FACTORIAL HepG2 Assay for human Hepatocyte Nuclear Factor 4 alpha (HNF4a) (AID 2282982); settings: HepG2 HNF4a transactivation reporter, mRNA readout
# Sequence of Hepatocyte nuclear factor 4-alpha (Homo sapiens) (P41235 whole entry, looked up, the tested form may be a part): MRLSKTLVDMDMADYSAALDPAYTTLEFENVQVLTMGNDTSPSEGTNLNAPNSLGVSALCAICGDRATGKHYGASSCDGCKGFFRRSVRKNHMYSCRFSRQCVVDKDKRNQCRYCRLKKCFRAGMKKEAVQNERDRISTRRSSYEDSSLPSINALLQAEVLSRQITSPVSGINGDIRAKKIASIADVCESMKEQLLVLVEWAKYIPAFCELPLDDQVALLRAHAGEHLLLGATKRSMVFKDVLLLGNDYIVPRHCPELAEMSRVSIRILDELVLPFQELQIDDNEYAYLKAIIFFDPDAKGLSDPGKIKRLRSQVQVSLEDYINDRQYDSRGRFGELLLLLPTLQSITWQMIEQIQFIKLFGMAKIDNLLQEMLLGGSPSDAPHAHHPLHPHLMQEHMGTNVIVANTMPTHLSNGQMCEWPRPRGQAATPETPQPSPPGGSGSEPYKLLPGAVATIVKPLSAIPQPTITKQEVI
# Method in brief: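 Gain-of-signal mRNA induction, relative to DMSO vehicle, was read after 24 h compound treatment of HepG2 cells bearing transfected GAL4-UAS reporters. Detection used RT-PCR, 6-FAM primer extension and capillary electrophoresis.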
# [4] = ATG_M_32_TRANS: Attagene TRANS-FACTORIAL HepG2 Assay for M32 Transcription Factor (Internal Marker) (AID 2282984); settings: HepG2 Attagene TRANS M32 internal marker reporter;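 further: transcript level of a background control reporter unit measured by RT-PCR and capillary electrophoresis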
# Method in brief: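 Capillary electrophoresis of 6-FAM-labelled reporter fragments gives the signal; data fitted for gain over DMSO negative control. Source: HepG2 cells bearing transient multiple reporter transcription units, 24 h exposure.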
# [5] = biological target: Nuclear receptor subfamily 4 group A member 2 (Homo sapiens) (UniProt P43354); assay: ATG_NURR1_TRANS: Attagene TRANS-FACTORIAL HepG2 Assay for human Nuclear Receptor Related Protein 1 (NURR1) (AID 2282985); settings: HepG2 Attagene TRANS reporter, mRNA readout
# Sequence of Nuclear receptor subfamily 4 group A member 2 (Homo sapiens) (P43354 whole entry, looked up): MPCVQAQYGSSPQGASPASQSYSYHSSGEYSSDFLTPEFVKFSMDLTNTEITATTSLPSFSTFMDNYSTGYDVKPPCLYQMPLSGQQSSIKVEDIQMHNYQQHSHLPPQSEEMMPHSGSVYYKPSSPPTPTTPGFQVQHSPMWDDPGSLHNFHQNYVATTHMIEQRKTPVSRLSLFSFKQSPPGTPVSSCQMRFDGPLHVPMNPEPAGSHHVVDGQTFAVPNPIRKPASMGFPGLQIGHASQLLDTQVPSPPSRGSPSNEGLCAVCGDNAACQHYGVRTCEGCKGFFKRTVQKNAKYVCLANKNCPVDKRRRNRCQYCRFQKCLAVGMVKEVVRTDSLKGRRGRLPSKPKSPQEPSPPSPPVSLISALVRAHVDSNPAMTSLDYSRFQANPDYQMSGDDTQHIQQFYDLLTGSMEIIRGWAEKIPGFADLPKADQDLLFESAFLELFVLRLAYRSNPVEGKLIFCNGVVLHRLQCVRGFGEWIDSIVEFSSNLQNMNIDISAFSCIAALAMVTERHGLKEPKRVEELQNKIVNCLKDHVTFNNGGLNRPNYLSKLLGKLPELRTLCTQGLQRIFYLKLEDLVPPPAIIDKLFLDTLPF
# Method in brief: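 HepG2 / transient MRTU transfection / 24 h compound exposure / RT-PCR + CE fluorescence of reporter mRNA / gain-of-signal vs DMSO.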
# [6] = biological target: Nuclear respiratory factor 1 (Homo sapiens) (UniProt Q16656); assay: ATG_NRF1_CIS: Attagene CIS-FACTORIAL HepG2 Assay for human Nuclear Respiratory Factor 1 (NRF1) Orphan Gene (AID 2282987; active means hit-call score of the fitted dose curve at least 0.9, where 1 is the maximum; inactive means score below 0.9); settings: HepG2 NRF1 cis-element reporter, Attagene multiplex; actives raise or lower the signal
# Sequence of Nuclear respiratory factor 1 (Homo sapiens) (Q16656 whole entry, looked up): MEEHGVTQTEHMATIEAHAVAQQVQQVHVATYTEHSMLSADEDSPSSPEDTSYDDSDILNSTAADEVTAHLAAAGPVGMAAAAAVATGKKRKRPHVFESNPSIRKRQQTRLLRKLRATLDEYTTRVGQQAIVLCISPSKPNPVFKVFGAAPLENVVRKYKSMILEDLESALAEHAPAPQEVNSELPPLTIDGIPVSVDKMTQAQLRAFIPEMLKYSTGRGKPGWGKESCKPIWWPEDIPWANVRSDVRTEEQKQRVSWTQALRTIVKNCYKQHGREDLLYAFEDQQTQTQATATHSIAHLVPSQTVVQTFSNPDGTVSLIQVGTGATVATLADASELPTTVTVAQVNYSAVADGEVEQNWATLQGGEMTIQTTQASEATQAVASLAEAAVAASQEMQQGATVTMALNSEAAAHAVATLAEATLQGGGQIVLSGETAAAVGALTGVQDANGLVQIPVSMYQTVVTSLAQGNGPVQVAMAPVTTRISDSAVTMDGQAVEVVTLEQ
# Method in brief: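 Endogenous NRF1-driven reporter transcription measured in transiently transfected human HepG2 liver cells. Readout: reporter mRNA by RT-PCR and capillary electrophoresis with fluorescence detection, 24 h post-dosing. Gain or loss of signal fitted relative to DMSO baseline.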
# [7] = ATG_NFI_CIS: Attagene CIS-FACTORIAL HepG2 Assay for human Nuclear Factor I (NFI) (AID 2282989; active means hit-call score of the fitted dose curve at least 0.9, where 1 is the maximum; inactive means score below 0.9); settings: HepG2 cis-regulatory reporter, NFI response element transcription; actives raise or lower the signal
# Method in brief: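 Transfected HepG2 liver cells, exposed 24 h, supplied total RNA for oligo(dT) reverse transcription and reporter-specific PCR. Labelled, HpaI-cut fragments were sized by capillary electrophoresis; DMSO set the baseline for bidirectional fitting.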
# [8] = biological target: Transcriptional activator Myb (Homo sapiens) (UniProt P10242); assay: ATG_Myb_CIS: Attagene CIS-FACTORIAL HepG2 Assay for human Myeloblastosis (Myb) Proto-Oncogene Transcription Factor (AID 2282986; active means hit-call score of the fitted dose curve at least 0.9, where 1 is the maximum; inactive means score below 0.9); settings: HepG2 Attagene CIS-FACTORIAL Myb reporter transcription; actives raise or lower the signal
# Sequence of Transcriptional activator Myb (Homo sapiens) (P10242 whole entry, looked up): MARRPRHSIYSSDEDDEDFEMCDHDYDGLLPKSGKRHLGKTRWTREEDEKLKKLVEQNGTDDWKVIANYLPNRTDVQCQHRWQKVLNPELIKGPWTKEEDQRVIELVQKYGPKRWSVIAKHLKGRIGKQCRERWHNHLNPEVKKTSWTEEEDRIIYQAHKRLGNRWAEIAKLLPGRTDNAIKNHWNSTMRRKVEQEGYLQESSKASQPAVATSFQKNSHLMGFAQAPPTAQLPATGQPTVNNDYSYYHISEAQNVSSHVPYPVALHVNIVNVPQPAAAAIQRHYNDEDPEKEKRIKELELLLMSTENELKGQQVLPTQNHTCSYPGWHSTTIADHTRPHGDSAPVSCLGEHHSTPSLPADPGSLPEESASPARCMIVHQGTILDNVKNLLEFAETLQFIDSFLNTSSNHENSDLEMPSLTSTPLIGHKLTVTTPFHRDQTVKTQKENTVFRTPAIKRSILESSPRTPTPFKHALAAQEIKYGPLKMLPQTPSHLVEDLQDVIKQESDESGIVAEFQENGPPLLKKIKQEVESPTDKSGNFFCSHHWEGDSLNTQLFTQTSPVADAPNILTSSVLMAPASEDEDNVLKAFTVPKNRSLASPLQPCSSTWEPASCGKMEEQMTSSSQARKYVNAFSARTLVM
# Method in brief: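 HepG2, transient MRTU transfection (cis-element promoters, endogenous TF activity), 24 h compound exposure. Readout: reporter mRNA via RT-PCR, 6-FAM labeling, HpaI digest, capillary electrophoresis. Gain/loss fit vs DMSO.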
# [9] = ATG_M_06_TRANS: Attagene TRANS-FACTORIAL HepG2 Assay for M06 Transcription Factor (Internal Marker) (AID 2282983); settings: HepG2 Attagene TRANS M06 internal marker reporter
# Method in brief: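 After a 24 h chemical treatment of transfected HepG2, RNA underwent DNase I treatment, reverse transcription and reporter-specific PCR; labelled, HpaI-digested products were sized by capillary electrophoresis. Signal increase relative to DMSO defined activity.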
# [10] = biological target: Oxysterols receptor LXR-alpha (Homo sapiens) (UniProt Q13133); assay: ATG_LXRa_TRANS: Attagene TRANS-FACTORIAL HepG2 Assay for human Liver X Receptor alpha (LXRa) (AID 2282980); settings: HepG2 Attagene TRANS reporter, LXRa transactivation
# Sequence of Oxysterols receptor LXR-alpha (Homo sapiens) (Q13133 whole entry, looked up, the tested form may be a part): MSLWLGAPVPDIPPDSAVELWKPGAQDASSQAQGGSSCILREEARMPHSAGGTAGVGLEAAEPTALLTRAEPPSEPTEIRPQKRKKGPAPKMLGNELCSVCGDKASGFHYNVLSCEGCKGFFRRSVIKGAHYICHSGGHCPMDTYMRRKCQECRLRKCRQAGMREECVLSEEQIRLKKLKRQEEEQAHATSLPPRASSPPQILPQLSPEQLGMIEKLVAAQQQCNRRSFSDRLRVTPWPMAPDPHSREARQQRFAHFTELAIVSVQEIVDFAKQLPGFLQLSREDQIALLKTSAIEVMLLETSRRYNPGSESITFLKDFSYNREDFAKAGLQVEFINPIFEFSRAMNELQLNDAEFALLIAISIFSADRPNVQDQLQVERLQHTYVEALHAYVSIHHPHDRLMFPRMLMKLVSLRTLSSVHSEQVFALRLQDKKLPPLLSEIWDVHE
# Method in brief: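 Read-out: reporter transcript levels by RT-PCR plus capillary electrophoresis, fluorescence intensity. Transiently transfected HepG2, exogenous NR-GAL4 chimera, GAL4-UAS reporters; 24 h compound exposure. Activity = increase over DMSO negative control.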
smiles,measurement,setting,value
CCCCS(=O)(=O)Cl,outcome,[1],inactive
same,outcome,[2],inactive
same,outcome,[3],inactive
same,outcome,[4],inactive
same,outcome,[5],inactive
same,outcome,[6],inactive
same,outcome,[7],inactive
C=CC(=O)[O][Sn]([CH2]CCC)([CH2]CCC)[CH2]CCC,outcome,[1],inactive
same,outcome,[2],inactive
same,outcome,[3],inactive
same,outcome,[4],inactive
same,AC50,[5],1.09 nM (active)
same,outcome,[8],inactive
same,outcome,[6],inactive
same,AC50,[7],179 nM (active)
O=C(NC(=O)c1c(F)cccc1F)Nc1ccc(Cl)cc1,outcome,[1],inactive
same,outcome,[3],inactive
same,outcome,[9],inactive
same,outcome,[4],inactive
same,outcome,[5],inactive
same,outcome,[8],inactive
same,outcome,[6],inactive
same,outcome,[7],inactive
Cc1cc(Cl)ccc1O,outcome,[1],inactive
same,outcome,[2],inactive
same,outcome,[3],inactive
same,outcome,[4],inactive
same,outcome,[8],inactive
same,outcome,[7],inactive
[Cl][Sn]([c]1ccccc1)([c]1ccccc1)[c]1ccccc1,outcome,[1],inactive
same,outcome,[2],inactive
same,AC50,[3],228 nM (active)
same,outcome,[9],inactive
same,AC50,[5],6.88 nM (active)
same,AC50,[6],216 nM (active)
same,AC50,[7],228 nM (active)
CC(C)(C)c1ccc(CCOc2ncnc3ccccc23)cc1,outcome,[1],inactive
same,outcome,[2],inactive
same,outcome,[4],inactive
same,outcome,[8],inactive
same,outcome,[7],inactive
O=[N+]([O-])c1ccc(Nc2ccccc2)cc1,outcome,[1],inactive
same,outcome,[2],inactive
same,outcome,[3],inactive
same,outcome,[9],inactive
same,outcome,[5],inactive
same,outcome,[8],inactive
same,outcome,[6],inactive
same,outcome,[7],inactive
O=NN1CCCCCCC1,outcome,[1],inactive
same,outcome,[2],inactive
same,outcome,[3],inactive
same,outcome,[9],inactive
same,outcome,[4],inactive
same,outcome,[6],inactive
same,outcome,[7],inactive
Cc1cc(SCc2sc(-c3ccc(C(F)(F)F)c(F)c3)nc2C)ccc1OCC(=O)O,AC50,[1],27100 nM (active)
same,outcome,[2],inactive
same,outcome,[6],inactive
same,outcome,[7],inactive
OCC(c1ccc(Cl)cc1)c1ccc(Cl)cc1,outcome,[1],inactive
same,outcome,[3],inactive
same,outcome,[9],inactive
same,outcome,[4],inactive
same,AC50,[5],46300 nM (active)
same,outcome,[6],inactive
same,outcome,[7],inactive
C[C@@H]1O[C@@H](O[C@H]2C[C@@H](O)[C@]3(CO)[C@H]4[C@H](O)C[C@]5(C)[C@@H](C6=CC(=O)OC6)CC[C@]5(O)[C@@H]4CC[C@]3(O)C2)[C@H](O)[C@H](O)[C@H]1O,outcome,[1],inactive
same,outcome,[2],inactive
same,outcome,[3],inactive
same,outcome,[9],inactive
same,outcome,[5],inactive
same,AC50,[8],328 nM (active)
same,outcome,[6],inactive
same,AC50,[7],645 nM (active)
CCOP(=S)(OCC)OP(=S)(OCC)OCC,outcome,[1],inactive
same,outcome,[2],inactive
same,outcome,[3],inactive
same,outcome,[4],inactive
same,outcome,[5],inactive
same,outcome,[8],inactive
same,outcome,[6],inactive
same,outcome,[7],inactive
CC(C=O)Cc1ccc2c(c1)OCO2 (centres undefined),outcome,[1],inactive
same,outcome,[3],inactive
same,outcome,[9],inactive
same,outcome,[5],inactive
same,outcome,[8],inactive
same,outcome,[6],inactive
same,outcome,[7],inactive
C1CCC(C2CCCCC2)CC1,outcome,[1],inactive
same,outcome,[2],inactive
same,outcome,[9],inactive
same,outcome,[8],inactive
same,outcome,[6],inactive
same,outcome,[7],inactive
NC(=O)c1ccc(N)nc1,outcome,[1],inactive
same,outcome,[2],inactive
same,outcome,[3],inactive
same,outcome,[8],inactive
same,outcome,[6],inactive
same,outcome,[7],inactive
NNCCO,outcome,[1],inactive
same,outcome,[2],inactive
same,outcome,[3],inactive
same,outcome,[8],inactive
same,outcome,[6],inactive
same,outcome,[7],inactive
CC1(C)[C@H](C(=O)O[C@H](C#N)c2cccc(Oc3ccccc3)c2)[C@@H]1/C=C(\Cl)C(F)(F)F,outcome,[1],inactive
same,outcome,[3],inactive
same,outcome,[9],inactive
same,outcome,[4],inactive
same,outcome,[5],inactive
same,outcome,[8],inactive
same,outcome,[7],inactive
c1cc[c]([Sb]([c]2ccccc2)[c]2ccccc2)cc1,outcome,[1],inactive
same,outcome,[3],inactive
same,outcome,[9],inactive
same,outcome,[4],inactive
same,AC50,[5],17500 nM (active)
same,outcome,[8],inactive
same,outcome,[7],inactive
CC(C)CC(C)(c1ccc(O)cc1)c1ccc(O)cc1,AC50,[1],7120 nM (active)
same,outcome,[2],inactive
same,outcome,[9],inactive
same,outcome,[5],inactive
same,outcome,[8],inactive
same,outcome,[6],inactive
same,AC50,[7],16900 nM (active)
C=C(C)[C@@H]1CC=C(C=O)CC1,outcome,[1],inactive
same,outcome,[2],inactive
same,outcome,[9],inactive
same,outcome,[5],inactive
same,outcome,[6],inactive
same,outcome,[7],inactive
CC1(C)COP(Oc2ccccc2)OC1,outcome,[1],inactive
same,outcome,[2],inactive
same,outcome,[9],inactive
same,outcome,[4],inactive
same,outcome,[5],inactive
same,outcome,[8],inactive
same,outcome,[6],inactive
same,outcome,[7],inactive
CN(C)[C@@H]1C(=O)C(C(N)=O)=C(O)[C@@]2(O)C(=O)C3=C(O)c4c(O)ccc(Cl)c4[C@@](C)(O)[C@H]3C[C@@H]12,outcome,[1],inactive
same,outcome,[2],inactive
same,outcome,[9],inactive
same,outcome,[4],inactive
same,outcome,[5],inactive
same,outcome,[8],inactive
same,outcome,[6],inactive
same,outcome,[7],inactive
C=CCOC(F)(C(F)(F)F)C(F)(F)F,outcome,[1],inactive
same,outcome,[3],inactive
same,outcome,[9],inactive
same,outcome,[5],inactive
same,outcome,[8],inactive
same,outcome,[6],inactive
same,outcome,[7],inactive
N#Cc1ccccc1N,outcome,[1],inactive
same,outcome,[2],inactive
same,outcome,[3],inactive
same,outcome,[4],inactive
same,outcome,[8],inactive
same,outcome,[6],inactive
same,outcome,[7],inactive
OC(Cc1ccccc1Cl)(Cn1[nH]cnc1=S)C1(Cl)CC1 (centres undefined),outcome,[1],inactive
same,outcome,[5],inactive
same,outcome,[8],inactive
same,outcome,[6],inactive
same,outcome,[7],inactive
O=C(NC(=O)c1c(F)cccc1F)Nc1cc(Cl)c(OC(F)(F)C(F)C(F)(F)F)cc1Cl (centres undefined),outcome,[10],inactive
same,AC50,[2],49900 nM (active)
same,outcome,[3],inactive
same,outcome,[9],inactive
same,outcome,[4],inactive
same,outcome,[8],inactive
same,outcome,[6],inactive
same,outcome,[7],inactive
O=C(O)C1(c2ccc3c(c2)OC[C@H](Cc2ccc(-c4ccccc4)cc2)[C@H]3O)CCCC1,outcome,[1],inactive
same,outcome,[9],inactive
same,outcome,[4],inactive
same,outcome,[5],inactive
same,outcome,[8],inactive
same,outcome,[6],inactive
same,outcome,[7],inactive
CCCSP(=S)(OCC)Oc1ccc(SC)cc1 (centres undefined),outcome,[1],inactive
same,outcome,[5],inactive
same,outcome,[8],inactive
same,outcome,[6],inactive
same,outcome,[7],inactive
C=CC(=O)OCC(COC(=O)C=C)(COC(=O)C=C)COC(=O)C=C,outcome,[1],inactive
same,AC50,[3],44600 nM (active)
same,outcome,[9],inactive
same,outcome,[6],inactive
same,outcome,[7],inactive
O=S(=O)(c1ccc(Cl)cc1)c1cc(Cl)c(Cl)cc1Cl,outcome,[1],inactive
same,outcome,[9],inactive
same,outcome,[5],inactive
same,outcome,[8],inactive
same,outcome,[6],inactive
same,outcome,[7],inactive
C=CC(Cl)CCl (centres undefined),outcome,[1],inactive
same,outcome,[9],inactive
same,outcome,[5],inactive
same,outcome,[8],inactive
same,outcome,[6],inactive
same,outcome,[7],inactive
CCCCCCCCBr,outcome,[1],inactive
same,outcome,[3],inactive
same,outcome,[4],inactive
same,outcome,[5],inactive
same,outcome,[8],inactive
same,outcome,[6],inactive
same,outcome,[7],inactive
